Targets with a hit are over-represented here; the source holds about 7,900 in all. About 0.6% of all pairs of compound and target were hits.
compound: Cc1cccc(CC(=O)N2CCc3c2ccc(-c2cn(C)c4ncnc(N)c24)c3F)n1; experiment: log2 fold change, soluble protein after heating vs DMSO (PISA); higher = thermal stabilisation; K562 cells, 10 uM, 30 min; active = over 0.2 and 3.5 SD of the protein, either way, in both replicates (recomputed)
Method in brief: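 For each measurement, 10 μM compound was applied for 30 min to K562 cells at 2×10^6 cells/mL. Aliquots were heated for 3 min across 48°C-58°C, pooled, and extracted in PBS with 0.5% NP-40 at 4°C; the supernatant after 21,000xg for 90 min was soluble protein. This was quantified by TMTpro 16plex LC-MS/MS with channel sums equalised, and thermal stability was reported relative to control samples from duplicates, on a log2 fold-change scale.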

Sequence of UniProt O14880 (O14880 whole entry, looked up): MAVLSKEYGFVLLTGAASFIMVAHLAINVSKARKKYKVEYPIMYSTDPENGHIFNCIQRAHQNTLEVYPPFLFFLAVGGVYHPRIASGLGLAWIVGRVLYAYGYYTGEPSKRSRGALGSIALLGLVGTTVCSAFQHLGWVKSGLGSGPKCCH
Sequence of UniProt P01130 (P01130 whole entry, looked up): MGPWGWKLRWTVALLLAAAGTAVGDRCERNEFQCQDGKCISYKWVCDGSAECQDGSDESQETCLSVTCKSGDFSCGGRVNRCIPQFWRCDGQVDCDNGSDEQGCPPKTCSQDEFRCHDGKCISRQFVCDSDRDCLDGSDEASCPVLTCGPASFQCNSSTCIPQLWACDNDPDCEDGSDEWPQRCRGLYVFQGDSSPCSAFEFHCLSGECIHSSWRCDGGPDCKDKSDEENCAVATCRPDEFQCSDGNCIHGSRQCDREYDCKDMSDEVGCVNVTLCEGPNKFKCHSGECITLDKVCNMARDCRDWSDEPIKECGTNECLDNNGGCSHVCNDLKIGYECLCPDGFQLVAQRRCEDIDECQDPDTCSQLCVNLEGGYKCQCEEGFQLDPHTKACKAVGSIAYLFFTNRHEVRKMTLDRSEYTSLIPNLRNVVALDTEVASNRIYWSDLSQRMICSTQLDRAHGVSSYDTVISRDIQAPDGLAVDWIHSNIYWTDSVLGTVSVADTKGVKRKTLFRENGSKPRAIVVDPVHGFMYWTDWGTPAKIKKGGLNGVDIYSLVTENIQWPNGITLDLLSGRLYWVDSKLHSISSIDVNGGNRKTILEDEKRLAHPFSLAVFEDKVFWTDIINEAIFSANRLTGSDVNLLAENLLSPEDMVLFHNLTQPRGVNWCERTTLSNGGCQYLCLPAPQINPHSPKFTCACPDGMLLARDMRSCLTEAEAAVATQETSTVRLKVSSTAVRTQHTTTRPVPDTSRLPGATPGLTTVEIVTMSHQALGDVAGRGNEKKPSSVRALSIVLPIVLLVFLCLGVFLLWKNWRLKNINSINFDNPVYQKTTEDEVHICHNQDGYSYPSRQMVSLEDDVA
Sequence of UniProt Q7LBC6 (Q7LBC6 whole entry, looked up): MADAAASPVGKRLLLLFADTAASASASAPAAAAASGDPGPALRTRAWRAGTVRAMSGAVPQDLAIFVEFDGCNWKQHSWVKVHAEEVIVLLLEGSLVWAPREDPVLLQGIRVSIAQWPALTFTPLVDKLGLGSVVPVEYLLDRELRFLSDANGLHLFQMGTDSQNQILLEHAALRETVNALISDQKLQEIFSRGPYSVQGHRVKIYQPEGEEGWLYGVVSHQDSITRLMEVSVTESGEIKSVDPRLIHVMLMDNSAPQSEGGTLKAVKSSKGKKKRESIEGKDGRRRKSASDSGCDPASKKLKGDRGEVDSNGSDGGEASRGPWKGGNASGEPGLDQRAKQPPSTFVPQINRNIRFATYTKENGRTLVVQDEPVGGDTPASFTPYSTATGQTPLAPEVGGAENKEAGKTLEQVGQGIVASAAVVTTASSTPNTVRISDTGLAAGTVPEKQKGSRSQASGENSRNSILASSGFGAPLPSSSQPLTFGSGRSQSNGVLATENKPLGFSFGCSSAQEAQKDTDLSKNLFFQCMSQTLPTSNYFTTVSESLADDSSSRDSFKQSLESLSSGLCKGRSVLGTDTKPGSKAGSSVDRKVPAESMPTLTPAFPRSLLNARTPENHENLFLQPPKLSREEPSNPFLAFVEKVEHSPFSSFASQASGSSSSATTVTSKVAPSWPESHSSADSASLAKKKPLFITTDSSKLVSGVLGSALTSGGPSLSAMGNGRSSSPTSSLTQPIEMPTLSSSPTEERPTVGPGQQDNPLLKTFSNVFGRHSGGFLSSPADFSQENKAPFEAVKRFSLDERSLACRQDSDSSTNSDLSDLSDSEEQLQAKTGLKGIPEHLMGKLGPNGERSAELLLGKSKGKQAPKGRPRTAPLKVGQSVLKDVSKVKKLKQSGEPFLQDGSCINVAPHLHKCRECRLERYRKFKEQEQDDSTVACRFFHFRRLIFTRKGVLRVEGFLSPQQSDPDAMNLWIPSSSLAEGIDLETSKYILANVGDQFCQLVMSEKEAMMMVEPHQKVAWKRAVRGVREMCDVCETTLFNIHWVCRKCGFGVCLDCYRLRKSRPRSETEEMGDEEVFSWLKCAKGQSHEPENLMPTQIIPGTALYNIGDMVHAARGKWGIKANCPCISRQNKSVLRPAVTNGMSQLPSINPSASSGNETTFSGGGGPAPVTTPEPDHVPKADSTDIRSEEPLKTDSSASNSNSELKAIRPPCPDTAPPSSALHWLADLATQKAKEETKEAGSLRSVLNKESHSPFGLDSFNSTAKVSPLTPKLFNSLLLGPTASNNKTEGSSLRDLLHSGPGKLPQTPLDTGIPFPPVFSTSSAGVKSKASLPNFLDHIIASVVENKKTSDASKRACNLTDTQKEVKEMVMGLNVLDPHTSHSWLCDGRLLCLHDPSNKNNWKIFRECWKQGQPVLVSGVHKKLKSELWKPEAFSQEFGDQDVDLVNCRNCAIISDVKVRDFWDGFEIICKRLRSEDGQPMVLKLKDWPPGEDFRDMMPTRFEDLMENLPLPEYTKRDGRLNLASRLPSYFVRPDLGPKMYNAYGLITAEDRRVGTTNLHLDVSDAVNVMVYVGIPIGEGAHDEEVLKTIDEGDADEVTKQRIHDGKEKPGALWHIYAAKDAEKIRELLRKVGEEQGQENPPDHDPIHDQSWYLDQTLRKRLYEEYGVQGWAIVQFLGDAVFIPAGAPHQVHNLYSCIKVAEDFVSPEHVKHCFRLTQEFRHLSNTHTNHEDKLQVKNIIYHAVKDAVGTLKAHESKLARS
Sequence of UniProt Q8IWA4 (Q8IWA4 whole entry, looked up): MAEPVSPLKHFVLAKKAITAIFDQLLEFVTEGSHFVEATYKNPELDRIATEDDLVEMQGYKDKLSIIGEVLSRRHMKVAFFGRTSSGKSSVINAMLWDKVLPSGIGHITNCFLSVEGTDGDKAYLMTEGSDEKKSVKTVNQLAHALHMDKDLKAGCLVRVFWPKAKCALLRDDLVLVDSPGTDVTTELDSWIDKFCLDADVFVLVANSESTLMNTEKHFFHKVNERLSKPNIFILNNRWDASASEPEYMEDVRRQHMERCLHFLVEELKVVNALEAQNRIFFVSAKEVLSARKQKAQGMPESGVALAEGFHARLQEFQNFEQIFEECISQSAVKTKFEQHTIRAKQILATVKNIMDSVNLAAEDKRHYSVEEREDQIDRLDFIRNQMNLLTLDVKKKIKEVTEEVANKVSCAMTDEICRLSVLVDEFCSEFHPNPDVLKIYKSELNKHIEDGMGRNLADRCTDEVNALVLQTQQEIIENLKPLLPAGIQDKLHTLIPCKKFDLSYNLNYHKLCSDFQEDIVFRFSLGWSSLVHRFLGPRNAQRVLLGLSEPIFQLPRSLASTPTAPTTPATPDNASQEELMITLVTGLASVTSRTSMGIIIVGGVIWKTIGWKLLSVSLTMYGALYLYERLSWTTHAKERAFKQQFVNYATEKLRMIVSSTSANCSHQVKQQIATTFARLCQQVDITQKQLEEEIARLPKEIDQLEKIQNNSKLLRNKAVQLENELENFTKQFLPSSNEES
Sequence of UniProt Q4G0J3 (Q4G0J3 whole entry, looked up): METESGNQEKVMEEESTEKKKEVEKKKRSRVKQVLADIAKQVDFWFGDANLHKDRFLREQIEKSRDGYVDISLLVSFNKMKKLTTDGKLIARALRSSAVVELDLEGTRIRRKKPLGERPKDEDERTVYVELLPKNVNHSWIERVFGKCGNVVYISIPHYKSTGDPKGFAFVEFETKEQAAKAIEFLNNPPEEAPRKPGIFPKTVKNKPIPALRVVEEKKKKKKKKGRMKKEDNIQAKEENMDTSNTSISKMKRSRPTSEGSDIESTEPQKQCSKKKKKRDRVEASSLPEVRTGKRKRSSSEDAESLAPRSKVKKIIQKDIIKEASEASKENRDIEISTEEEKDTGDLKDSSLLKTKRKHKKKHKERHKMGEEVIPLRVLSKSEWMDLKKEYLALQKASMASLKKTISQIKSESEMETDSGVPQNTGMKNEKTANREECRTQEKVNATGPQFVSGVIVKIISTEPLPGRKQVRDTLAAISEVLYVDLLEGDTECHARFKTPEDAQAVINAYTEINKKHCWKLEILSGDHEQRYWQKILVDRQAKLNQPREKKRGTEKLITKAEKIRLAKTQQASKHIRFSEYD
Sequence of UniProt Q9C0E8 (Q9C0E8 whole entry, looked up): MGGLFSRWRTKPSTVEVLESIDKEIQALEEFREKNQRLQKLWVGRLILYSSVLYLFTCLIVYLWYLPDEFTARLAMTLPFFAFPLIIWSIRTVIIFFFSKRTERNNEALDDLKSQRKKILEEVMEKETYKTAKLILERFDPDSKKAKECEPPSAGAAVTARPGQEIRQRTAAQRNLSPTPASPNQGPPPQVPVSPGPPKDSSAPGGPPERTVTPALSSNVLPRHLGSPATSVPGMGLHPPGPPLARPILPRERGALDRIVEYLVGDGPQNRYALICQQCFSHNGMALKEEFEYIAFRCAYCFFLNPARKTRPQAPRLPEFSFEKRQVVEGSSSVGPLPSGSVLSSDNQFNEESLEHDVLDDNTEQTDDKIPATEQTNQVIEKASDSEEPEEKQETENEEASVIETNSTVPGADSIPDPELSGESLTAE
Sequence of UniProt Q8IYU8 (Q8IYU8 whole entry, looked up): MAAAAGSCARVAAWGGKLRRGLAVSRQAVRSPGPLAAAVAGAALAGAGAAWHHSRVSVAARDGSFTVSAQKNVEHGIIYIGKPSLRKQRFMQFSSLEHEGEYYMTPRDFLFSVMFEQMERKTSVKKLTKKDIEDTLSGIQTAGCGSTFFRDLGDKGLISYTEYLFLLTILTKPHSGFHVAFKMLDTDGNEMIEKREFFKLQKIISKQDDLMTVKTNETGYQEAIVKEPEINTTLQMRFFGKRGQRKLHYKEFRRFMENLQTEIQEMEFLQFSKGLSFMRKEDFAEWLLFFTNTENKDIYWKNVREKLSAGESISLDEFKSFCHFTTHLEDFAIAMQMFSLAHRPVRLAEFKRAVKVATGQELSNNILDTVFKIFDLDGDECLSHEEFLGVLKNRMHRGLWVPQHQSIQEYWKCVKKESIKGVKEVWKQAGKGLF

log2 fold change, inactive:
LONP2 (UniProt Q86WA8) -0.054
KDM3B (UniProt Q7LBC6) 0.038
LARP4B (UniProt Q92615) -0.025
LDLR (UniProt P01130) -0.029
IRF2BPL (UniProt Q9H1B7) 0.012
LTN1 isoform 3 (UniProt O94822) 0.039
LARP7 isoform 3 (UniProt Q4G0J3) 0.041
LNPK (UniProt Q9C0E8) -0.035
MAP2K3 isoform 3 (UniProt P46734) 0.096
MICU2 (UniProt Q8IYU8) 0.092
MGST3 (UniProt O14880) -0.002
KSR1 (UniProt Q8IVT5) -0.052
IWS1 (UniProt Q96ST2) -0.022
MFN1 (UniProt Q8IWA4) -0.034
MARK3 (UniProt P27448) 0.108
MDC1 (UniProt Q14676) -0.269
MAP4 (UniProt E7EVA0) -0.028

Source: the supplement of paper PMC10849652
